According to paper PMC7826789 (International Journal of Molecular Sciences, 2021):

How the values were obtained:
Settings in all cases: Compound Concentration (nM):1000
[1] = system: PLK3
[2] = system: PLK4
[3] = system: PRKCD
[4] = system: PRKCE
[5] = system: PRKCH
[6] = system: PRKCI
[7] = system: PRKCQ
[8] = system: PRKD1
[9] = system: PRKD2
[10] = system: PRKD3
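Further: KINOMEscan scanMAX binding as percent activity remaining versus control; lower means stronger binding.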

| SMILES | Percent Control [1] | Percent Control [2] | Percent Control [3] | Percent Control [4] | Percent Control [5] | Percent Control [6] | Percent Control [7] | Percent Control [8] | Percent Control [9] | Percent Control [10] |
| --- | --- | --- | --- | --- | --- | --- | --- | --- | --- | --- |
| COc1ccccc1-c1cc(/C=C2\C(=O)Nc3ncc(Br)cc32)cc(Br)c1O [GW442130X] | 89% | 80% | 100% | 100% | 86% | 100% | 100% | 83% | 100% | 100% |
| NS(=O)(=O)c1ccc(N/N=C2\C(=O)Nc3ccc(-c4cnco4)cc32)cc1 [GW276655] | 76% | 60% | 75% | 100% | 100% | 54% | 81% | 100% | 94% | 100% |
| C/C(Nc1ccc(S(N)(=O)=O)cc1)=C1/C(=O)Nc2ccccc21 [GW335962X] | 83% | 74% | 95% | 96% | 100% | 100% | 81% | 100% | 100% | 86% |
| O=C(Nc1n[nH]c2nc(-c3ccc(O)cc3)c(Br)cc12)C1CC1 [SB-725317] | 88% | 82% | 45% | 46% | 78% | 90% | 58% | 100% | 100% | 99% |
| NS(=O)(=O)c1ccc(Nc2ncc(-c3ccccc3)o2)cc1 [GW572399X] | 86% | 100% | 100% | 100% | 100% | 100% | 100% | 100% | 100% | 61% |
| COc1cc(/C=N/Nc2ncnc3[nH]ncc23)ccc1O [GW578748X] | 52% | 36% | 78% | 100% | 100% | 63% | 96% | 100% | 100% | 85% |
| COC(=O)Nc1nc2ccc(Oc3ccc(NC(=O)Nc4cc(C(F)(F)F)ccc4F)cc3)cc2s1.Cl [GW693917A] | 100% | 66% | 100% | 100% | 100% | 91% | 62% | 100% | 100% | 86% |
| Cl.c1ccc(Cc2nc3ccc(Nc4ncnc5ccccc45)cc3[nH]2)cc1 [GR269666A] | 100% | 100% | 100% | 78% | 100% | 100% | 88% | 100% | 100% | 100% |
| COc1cccc(-n2ncc3c(N/N=C/c4ccncc4)ncnc32)c1 [GW784752X] | 88% | 84% | 100% | 100% | 99% | 72% | 100% | 100% | 100% | 91% |
| CN1CCN(C(=O)c2ccc(NC(=O)Nc3ccc(N(C)c4ccnc(Nc5ccc(CS(C)(=O)=O)cc5)n4)cc3)cc2)CC1.Cl [GW830263A] | 100% | 2.7% | 100% | 99% | 100% | 74% | 51% | 100% | 100% | 100% |
| COc1cc(C=NNc2ncnc3c2cnn3-c2ccccc2)ccc1O [GW513184X] | 71% | 77% | 100% | 88% | 100% | 100% | 86% | 100% | 100% | 100% |
| CCc1ccc(Oc2nccc(-c3c(-c4ccc(F)cc4)ncn3C3CCNCC3)n2)cc1 [SB-242719] | 83% | 79% | 100% | 95% | 100% | 95% | 84% | 95% | 85% | 70% |
| Cl.O=C(Nc1ccc(Oc2ccc3[nH]c(NC(=O)c4ccco4)nc3c2)cc1)Nc1cc(C(F)(F)F)ccc1F [GW683134A] | 86% | 100% | 99% | 100% | 92% | 100% | 100% | 68% | 100% | 82% |
| Cl.O=S1CCN(Cc2ccc(-c3ccc4ncnc(Nc5ccc(OCc6ccccc6)c(F)c5)c4c3)o2)CC1 [GW576924A] | 100% | 100% | 100% | 91% | 100% | 100% | 100% | 100% | 100% | 100% |
| Cl.O=C(Nc1ccc(Oc2ccc3[nH]c(NC(=O)c4ccccc4)nc3c2)cc1)Nc1cc(C(F)(F)F)ccc1F [GW709042A] | 92% | 77% | 87% | 100% | 100% | 90% | 100% | 100% | 100% | 83% |
| COc1cc2ncnc(Nc3ccc4c(cnn4Cc4ccccc4)c3)c2cc1OC.Cl [GW282449A] | 100% | 100% | 100% | 64% | 100% | 100% | 100% | 100% | 100% | 98% |
| NS(=O)(=O)c1ccc(N/N=C2\C(=O)Nc3ccc(Cl)cc32)cc1 [GW280670X] | 95% | 89% | 99% | 100% | 100% | 100% | 100% | 100% | 100% | 100% |
| COc1ccc2c(-c3ccnc(Nc4cccc(OC(F)(F)F)c4)n3)cnn2n1 [GW810372X] | 83% | 100% | 99% | 100% | 94% | 100% | 100% | 100% | 100% | 100% |
| CC1=C(C(=O)Nc2ccc3[nH]ncc3c2)C(c2ccc(Cl)c(Cl)c2)CC(=O)N1 (centres unmarked) [GSK299115A] | 84% | 87% | 100% | 94% | 100% | 91% | 95% | 100% | 85% | 47% |
| COc1cc(N2CCN(C(C)C)CC2)ccc1Nc1nc(Nc2ccc(F)cc2C(=O)NC[C@@H](O)CO)c2cc[nH]c2n1 [GSK1392956A] | 96% | 41% | 100% | 100% | 100% | 97% | 95% | 79% | 57% | 49% |
